The sample as a whole holds a higher share of hits than the screen did.
Cruzain noTriton: blocks cruzain activity in detergent-free assay; P25779; purified cruzain, Z-FR-AMC fluorescence, no detergent; Potency, µM, for the others: max response, negative = inhibition, most hits filed as inhibitors; 200,000 tested, 2.3% active;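 also: plate controls were enzyme without inhibitor for no effect and buffer without enzyme for full effect; nearly all actives have a fitted effect of over 40% in size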
Target sequence (P25779 123-467 limits assumed): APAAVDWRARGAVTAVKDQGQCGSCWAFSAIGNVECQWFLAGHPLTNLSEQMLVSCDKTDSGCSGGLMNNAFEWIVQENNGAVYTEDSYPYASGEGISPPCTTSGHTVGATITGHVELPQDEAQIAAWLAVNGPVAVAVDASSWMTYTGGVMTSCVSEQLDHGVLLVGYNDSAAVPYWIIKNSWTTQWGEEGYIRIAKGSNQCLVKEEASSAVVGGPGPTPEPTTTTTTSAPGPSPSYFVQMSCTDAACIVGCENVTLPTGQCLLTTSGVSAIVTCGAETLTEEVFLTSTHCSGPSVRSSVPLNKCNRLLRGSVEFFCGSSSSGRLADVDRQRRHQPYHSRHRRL
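Detergent-free condition (0.00005% Triton X-100) in acetate buffer pH 5.5 with DTT. 1.5 nM enzyme and compound were pre-mixed 15 min, then 2 uM Z-FR-AMC substrate added; reaction progress from fluorescence change between first and third reads (60 s).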
FBPA Giardia inh: Giardia lamblia aldolase inhibition. Potency, µM (titrated, usually from 59.6 µM), without a hit: at the top dose activity, negative = inhibition, usual class: inhibitors. A8B2U2. 290,000 tested, 0.71% active. purified Giardia FBPA; also: nearly all actives have a fitted effect of over 55% in size
Target sequence (A8B2U2 whole entry, looked up): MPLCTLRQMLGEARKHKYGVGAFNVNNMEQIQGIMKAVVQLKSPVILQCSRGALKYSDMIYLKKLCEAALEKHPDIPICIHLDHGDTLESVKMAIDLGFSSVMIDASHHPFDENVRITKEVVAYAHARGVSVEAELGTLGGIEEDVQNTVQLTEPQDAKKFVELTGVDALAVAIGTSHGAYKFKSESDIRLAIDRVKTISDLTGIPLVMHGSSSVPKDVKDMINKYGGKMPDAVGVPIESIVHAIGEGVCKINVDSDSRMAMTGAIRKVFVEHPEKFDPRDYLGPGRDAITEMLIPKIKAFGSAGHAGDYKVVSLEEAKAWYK
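40 nM FBPA preincubated 10 min at RT with compound (up to 57.5 uM final), then substrate plus GAPDH/TPI/NAD/arsenate coupling and diaphorase/resazurin added. Fluorescence read after 20 min at RT, 525/598 nm.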
Cruzain inh Det: cruzain (T. cruzi) inhibition with detergent; P25779; purified cruzain, Z-FR-AMC fluorescence, 0.01% Triton; Potency, µM, for inactives: max response, negative = inhibition, hits mostly inhibitors; 200,000 tested, 0.43% active; AID 1478;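 also: plate controls were neutral wells for no effect and buffer without enzyme for full effect; nearly all actives have a fitted effect of over 40% in size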
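Detergent-containing run (0.01% Triton X-100) in acetate buffer pH 5.5 with 5 mM DTT: enzyme at 1.5 nM final, 15 min compound preincubation at room temperature, then 2 uM Z-FR-AMC substrate. Activity taken as 60 s fluorescence increase at 360/450 nm.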
Papain inh: counter-screen for cruzain inhibitors: papain inhibition. shares compounds with Cruzain inh Det. purified papain, Z-FR-AMC fluorescence cleavage. Potency, µM, without a hit: max response, negative = inhibition, hits mostly inhibitors. 410 tested, 41% active;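 also: 0% = no-compound wells and -100% = no-enzyme wells; nearly all actives have a fitted effect of over 35% in size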
* hit, by the source's call; u = inconclusive; x = not tested or not shown; [ ] = dose if it differs, or a comment. Calls follow the shape of the dose curve; as a rule, active = well fitted curve in the direction sought with a large enough effect; inconclusive = small, poorly fitted or top-dose-only effect, or another doubt; inactive = no such curve, though single readings can be large; an effect the other way counts as inactive or inconclusive. Unless noted, % is scaled to controls: 0 for no effect and ±100 for the full control effect; potency is read from the fitted curve at half-maximal effect.

SMILES	Cruzain noTriton	FBPA Giardia inh	Cruzain inh Det	Papain inh
O=C(COC(=O)CCSc1ccccc1Cl)Nc1ccc(F)cc1F	12.6µM*	4.3%	14.1µM*	-2.4%
O=C(NCc1ccccn1)C1(C(F)(F)F)CC(CCCO)CCCO1 (stereo not drawn)	x	-3.7%	x	x
CCN1C(=O)c2ccccc2S(=O)(=O)c2ccc(C(=O)NCc3ccccc3Cl)cc21	-14.6%	x	-0.8%	x
S=C(c1ccc(-c2cccc(Cl)c2)o1)N1CCCCC1	x	1.4%	x	x
O=C(Nc1ccc(F)cc1C(F)(F)F)C1CCN(c2ncccn2)CC1	-2.5%	x	-0.9%	x
CCCc1cc(N2CCN(c3cc(Cl)ccc3C)CC2)n2cnnc2n1	-5.5%	x	-1.2%	x
Cc1c(C)c(C)c(CC2(C)CSC2)c(CC2(C)CSC2)c1C	-2.7%	x	-7.1%	x
CCOC(=O)c1oc2ccc(S(=O)(=O)n3nc(-c4ccc(C)cc4)cc3N)cc2c1C	u	-6.0%	-0.8%	x
CCOc1ccccc1-c1nnc2n1N=C(c1ccc(OC)c(OC)c1)CS2	x	-2.7%	x	x
COc1ccc(-c2nn3c(-c4cc(-c5ccccc5)n[nH]4)nnc3s2)cc1	x	x	x	-13.3%
N#C/C(=C\NC(=S)c1ccncc1)c1nc2ccccc2s1	-25.6%	x	-0.3%	x
CN1C(=O)c2ccc(NC(=O)c3cccc4ccccc34)cc2C1=O	x	-2.6%	x	x
CC(=O)OC[C@@H]1O[C@@H](O/N=C2/C[C@@H](O)[C@@H](O)[C@@H]3[C@@H]4C(=O)N(C(C)(C)C)C(=O)[C@H]4CC[C@H]23)[C@H](OC(C)=O)[C@H](OC(C)=O)[C@@H]1OC(C)=O	x	-1.1%[12.9 µM]	x	x
Cc1cccc(NC(=O)C2CCCC2)c1	9.1%	-2.7%	-0.7%	x
Cc1ccc(-c2c(C3C4C=CCC(C)C4C(=O)N3Cc3ccccc3)ccc3ccccc23)cc1 (stereo not drawn)	x	-3.8%	x	x
CC1=C(c2ccccc2)[N+](=O)C2(CCCC2)N1[O-]	4.0%	4.4%	3.2%	x
CCc1cc2c(=O)[nH]c(Cc3ccccc3)nc2s1	u	-4.4%	-2.4%	x
O=C(Nc1ccccc1)c1ccc(-n2nncc2-c2ccccc2)cc1	x	x	x	1.5%
COc1ccc(C(=O)Nc2ccc3c(c2)CCCN3S(=O)(=O)c2ccc(C)cc2)cc1	u	x	-2.7%	x
C[C@H](CCC(=O)O)[C@H]1CC[C@@H]2[C@@H]3[C@@H](O)C[C@H]4C[C@@H](O)CC[C@@]4(C)[C@H]3CC[C@@]21C	u	14.6%[21.7 µM]	-7.0%	4.1%
O=C(NCCc1ccccc1Cl)c1cc2ccccn2n1	-26.7%	x	-4.6%	x
CCCn1c2ccc(F)cc2c2nnc(SCCN3CCCCC3)nc21	2µM*	-15.4%	2µM*	12.6µM*
Cc1ccc(C(=O)NCCn2c(N)c(C#N)c3nc4ccccc4nc32)cc1	u	-10.3%	-6.5%	28.2µM*
Cc1c(C(=O)N2CCC(C(=O)Nc3ccc(F)cc3)CC2)sc2nc[nH]c(=O)c12	-7.1%	x	0.1%	x
ON/C=N/C(=S)Nc1ncc(C(F)(F)F)cc1Cl	x	-7.0%	x	x
SMILES	Cruzain noTriton	FBPA Giardia inh	Cruzain inh Det	Papain inh
COc1ccc(NC(=O)/C=C/c2ccc3c(c2)OCO3)cc1	x	-13.1%	x	x
CC(C)(C)c1ccc(C(=O)Nc2onc3c2CCCC3)cc1	-1.1%	x	-9.0%	x
COc1cccc(/C=C/C2=CC3(C)CC2(C)C(c2cccc(OC)c2)CC3=O)c1 (stereo not drawn)	x	1.2%[12.9 µM]	x	x
CCCC[C@H](NC(=O)[C@H](CC(C)C)NC(=O)[C@@H](Cc1c[nH]c2ccccc12)NC(=O)[C@H](Cc1ccccc1)NC(=O)[C@@H](Cc1c[nH]c2ccccc12)NC(=O)[C@H](CC(N)=O)NC(=O)[C@@H](Cc1c(Cl)cccc1Cl)NC(=O)[C@@H]1CCCN1C(=O)[C@H](Cc1ccccn1)NC(=O)[C@@H]1CCCN1C(=O)[C@H](N)CCCCNC(=O)c1cccnc1)C(N)=O	x	2.5%	x	x
COc1cc(NC(=O)CSc2nc(C)c(C)c(C)n2)c(C)cc1[N+](=O)[O-]	5.4%	2.6%	-2.5%	x
COc1ccc(-c2nn3c(-c4cc(-c5ccccc5)n[nH]4)nnc3s2)cc1OC	x	x	x	-17.8%
O=[N+]([O-])c1cc(S(=O)(=O)Nc2cccc(C(F)(F)F)c2)ccc1-n1nnc2ccccc21	10µM*	17.4%	3.98µM*	28.2µM*
O=c1cc(-c2ccccc2Cl)oc2c(NS(=O)(=O)c3cc(Cl)cc(Cl)c3O)ccc(O)c12	4.7%	-1.1%	25.1µM*	4.47µM*
CC[C@H](C)[C@H](NC(=O)[C@@H](NC(=O)[C@@H](CC(=O)NO)Cc1ccccc1)[C@@H](C)CC)C(=O)O	x	3.5%	x	x
Cc1cnc(C(=O)OC(C(=O)Nc2cc(C(F)(F)F)ccc2Cl)c2ccccc2)cn1 (stereo not drawn)	x	-2.5%	x	x
CCOc1ccc(S(=O)(=O)N2Cc3ccccc3CC2C(=O)Nc2ccc(NC(C)=O)cc2)cc1 (stereo not drawn)	u	x	-2.8%	x
COC(=O)CCC(C)C1CCC2C3C(O)C[C@@H]4CC(O)CC[C@@]4(C)C3CC(O)[C@]12C (stereo partly drawn)	u	3.6%	-0.3%	3.3%
CCCn1c2ccc(F)cc2c2nnc(SCCN(CC)CC)nc21	3.98µM*	x	4.47µM*	25.1µM*
COc1cccc(OC)c1C(=O)Nc1ccc(S(=O)(=O)Nc2nccc(C)n2)cc1	-6.2%	x	-1.4%	x
CC(C)[C@H](/C=C/C[Si](C)(C)C)[C@H](C)C(O)/C=C/CCCOC(=O)C(C)(C)C (stereo partly drawn)	x	6.9%	x	x
CN1C(=O)/C(=N\OC(=O)c2cccc3ccccc23)c2ccccc21	7.94µM*	-7.3%	3.16µM*	15.8µM*
CC(=O)OC[C@@H]1O[C@H](C/C=N\O[C@@H](C)CN2CCCc3nc(C)c(C)cc32)C=C[C@@H]1OC(C)=O	x	1.2%[12.9 µM]	x	x
NC(N)=NCCN=C(N)N	8.3%	x	1.1%	x
Cc1ccc(C(=O)N/C(=C/c2cccc([N+](=O)[O-])c2)C(=O)NC(C)C)cc1	-2.1%	-3.2%	-0.1%	x
CCN(CC)S(=O)(=O)c1cccc(C(=O)N/N=C/c2cccc(O)c2O)c1	-2.2%	u	3.0%	x
NNc1nc(Nc2ccc([N+](=O)[O-])cc2)nc(N2CCCCCC2)n1	x	28.9%	x	x
Cc1csc2nc(COC(=O)c3ccccc3NC(=O)c3ccc(C(C)(C)C)cc3)cc(=O)n12	-3.6%	x	-0.1%	x
CCc1cc2c(=O)[nH]c(-c3ccncc3)nc2s1	u	-7.2%	8.91µM*	-38.8%
CC(=O)N1CCN(C(=S)c2ccc(-c3ccc(Cl)cc3)o2)CC1	u	-17.3%	8.91µM*	15.8µM*
C=C1C(=O)OC2CC1C(OC(C)=O)CC(C)=CCCC(C)=CCC[C@@]2(C)O (stereo partly drawn)	u	-0.6%	1.1%	x
SMILES	Cruzain noTriton	FBPA Giardia inh	Cruzain inh Det	Papain inh
CN(c1nnc(NC(=O)Nc2ccc(Br)cc2)s1)C1CCCCC1	3.8%	x	-2.9%	x
COc1cccc(OC)c1-c1nn2c(-c3n[nH]c4c3CCC4)nnc2s1	x	x	x	15.8µM*
COc1ccc(-c2nc3c(c4c2C[C@H](c2ccccc2)OC4)CN(C(=O)Cc2cccs2)CC3)c(C)c1	x	11.4%[12.9 µM]	x	x
Cn1nc(-c2ccccc2)nc2c(=O)n(C)c(=O)nc1-2	x	x	x	-4.5%
CCCCOc1ccc(C(=O)Nc2cc(-c3ccc(C)cc3)no2)cc1	-7.1%	x	-2.0%	x
Cc1ccsc1/C=N/NC(=O)c1cccc(S(=O)(=O)Nc2ccccc2Cl)c1	-25.0%	u	-8.0%	x
CCOc1cc(CNc2ccc3[nH]c(=O)[nH]c3c2)ccc1OCC(=O)NC(C)(C)C	-12.7%	u	-5.2%	x
CCCCN=C1NN=C(c2ccc3c(c2)OCCO3)CS1	x	-10.5%	x	x

Compound activity from PubChem.
